# Measurements reported in PubChem BioAssay (Tox21).
# Records with an inconclusive call do not appear. Entries that show only a call come without a potency. The source made the active and inactive calls. Unless noted, calls follow the shape of the dose curve; as a rule, active = well fitted curve in the direction sought with a large enough effect in the repeat runs; inconclusive = weak or mixed curves; inactive = no such curve, though single readings can be large; an effect the other way counts as inactive or inconclusive.
# Legend:
# [1] = qHTS assay to identify small molecule agonists of the peroxisome proliferator-activated receptor delta (PPARd) signaling pathway - cell viability counter screen (AID 743211); also: nearly all actives have a fitted effect of over 55% in size; also: potency is read from the fitted curve at half-maximal effect
# Method in brief: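 Following 5 h plating at 37 C and 5% CO2, PPARd UAS-bla HEK293H cells took up test compounds for 17 h. Viability was quantified by luminescence 30 min after CellTiter-Glo addition at room temperature.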
# [2] = target: Peroxisome proliferator-activated receptor delta (Homo sapiens) (UniProt Q03181); assay: qHTS assay to identify small molecule agonists of the peroxisome proliferator-activated receptor delta (PPARd) signaling pathway (AID 743212; calls by dose curve)
# Method in brief: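 Quantitative high-throughput agonist screen in a HEK293H beta-lactamase reporter line under UAS control. Compounds in DMSO, at 37 C. Fluorescence read after 2 h with FRET substrate at room temperature.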
# [3] = qHTS assay to identify small molecule antagonists of the peroxisome proliferator-activated receptor delta (PPARd) signaling pathway - cell viability counter screen (AID 743213); also: nearly all actives have a fitted effect of over 50% in size; also: potency is read from the fitted curve at half-maximal effect
# Method in brief: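 PPARd-bla HEK293H cells were treated with compounds plus agonist L165041 (300 nM final) for 17 h at 37 C. Viability was then read in the same wells by CellTiter-Glo luminescence after 30 min at room temperature.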
# [4] = target: Bile acid receptor (Homo sapiens) (UniProt Q96RI1); assay: qHTS assay to identify small molecule antagonists of the farnesoid-X-receptor (FXR) signaling pathway (AID 743217; active = well fitted inhibition curve with a large enough effect in the signal ratio in the repeat runs, not every such curve was filed as active; the % refers to the signal ratio)
# Method in brief: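 GeneBLAzer FXR-UAS-bla HEK 293T, CDCA-stimulated (50 uM final). Compound treatment 16 h, 37 °C. Detection: beta-lactamase cleavage of B/G FRET substrate, fluorescence.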
# [5] = qHTS assay to identify small molecule agonists of the farnesoid-X-receptor (FXR) signaling pathway - cell viability counter screen (AID 743218); also: nearly all actives have a fitted effect of over 45% in size; also: potency is read from the fitted curve at half-maximal effect
# Method in brief: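 Parallel cytotoxicity test: compound-treated (16 h, 37 C) HEK 293T FXR-bla reporter cells were lysed with CellTiter-Glo and luminescence recorded.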
# [6] = target: Bile acid receptor (Homo sapiens) (UniProt Q96RI1); assay: qHTS assay to identify small molecule agonists of the farnesoid-X-receptor (FXR) signaling pathway (AID 743220; active = well fitted activation curve with a large enough effect in the signal ratio in the repeat runs, not every such curve was filed as active; the % refers to the signal ratio)
# Method in brief: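 Beta-lactamase reporter under UAS control in GeneBLAzer FXR HEK 293T cells (5000/well) measured with LiveBLAzer FRET substrate after 2 h at room temperature. Compound exposure lasted 16 h at 37C.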
# [7] = target: Vitamin D3 receptor (Homo sapiens) (UniProt P11473); assay: qHTS assay to identify small molecule agonists of the vitamin D receptor (VDR) signaling pathway (AID 743222; calls by dose curve)
# Method in brief: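 In VDR-bla cells, compound-induced beta-lactamase expression is quantified by FRET substrate fluorescence. Treatment lasts 16 h at 37C; substrate develops 2 h at room temperature.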
# [8] = target: Vitamin D3 receptor (Homo sapiens) (UniProt P11473); assay: qHTS assay to identify small molecule antagonists of the vitamin D receptor (VDR) signaling pathway (AID 743223; active = well fitted inhibition curve with a large enough effect in the signal ratio in the repeat runs, not every such curve was filed as active; the % refers to the signal ratio)
# Method in brief: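 Beta-lactamase activity in VDR-bla cells is measured by FRET substrate fluorescence (2 h, room temperature) after cells spend 16 h at 37C with test compound and 3 nM final 1alpha,25-dihydroxyvitamin D3.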
# [9] = qHTS assay to identify small molecule antagonists of the farnesoid-X-receptor (FXR) signaling pathway - cell viability counter screen (AID 743221; active = well fitted cell-killing curve with a large enough effect in the repeat runs, not every such curve was filed as active; also: nearly all actives have a fitted effect of over 50% in size)
# Method in brief: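 Compound effects on cell number were measured as CellTiter-Glo luminescence in HEK 293T cells expressing FXR-UAS-bla, after 16 h at 37 C with 50 uM CDCA (final).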
# [10] = target: Peroxisome proliferator-activated receptor delta (Homo sapiens) (UniProt Q03181); assay: qHTS assay to identify small molecule antagonists of the peroxisome proliferator-activated receptor delta (PPARd) signaling pathway (AID 743215; active = well fitted inhibition curve with a large enough effect in the signal ratio in the repeat runs, not every such curve was filed as active; the % refers to the signal ratio;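 also: cells stimulated with agonist L165041 at 300 nM final during compound exposure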; also: potency is read from the fitted curve at half-maximal effect)
# Method in brief: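 HEK293H UAS-bla, PPARd; agonist L165041 300 nM final with cpd in DMSO; 37 C 17 h; FRET substrate, RT 2 h; fluorescence intensity.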
# Peroxisome proliferator-activated receptor delta (Homo sapiens), sequence (Q03181 whole entry, looked up): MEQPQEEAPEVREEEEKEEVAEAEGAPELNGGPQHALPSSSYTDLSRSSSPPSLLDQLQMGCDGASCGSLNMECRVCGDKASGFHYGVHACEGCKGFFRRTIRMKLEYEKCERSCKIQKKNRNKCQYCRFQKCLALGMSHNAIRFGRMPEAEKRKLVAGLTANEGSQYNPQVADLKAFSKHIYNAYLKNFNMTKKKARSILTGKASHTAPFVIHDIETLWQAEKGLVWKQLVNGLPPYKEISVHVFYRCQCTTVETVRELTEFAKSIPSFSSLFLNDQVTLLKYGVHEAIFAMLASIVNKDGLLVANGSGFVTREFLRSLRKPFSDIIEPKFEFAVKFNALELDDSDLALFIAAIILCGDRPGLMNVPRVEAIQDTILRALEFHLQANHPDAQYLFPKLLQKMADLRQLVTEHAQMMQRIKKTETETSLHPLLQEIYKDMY
# Vitamin D3 receptor (Homo sapiens), sequence (P11473 whole entry, looked up): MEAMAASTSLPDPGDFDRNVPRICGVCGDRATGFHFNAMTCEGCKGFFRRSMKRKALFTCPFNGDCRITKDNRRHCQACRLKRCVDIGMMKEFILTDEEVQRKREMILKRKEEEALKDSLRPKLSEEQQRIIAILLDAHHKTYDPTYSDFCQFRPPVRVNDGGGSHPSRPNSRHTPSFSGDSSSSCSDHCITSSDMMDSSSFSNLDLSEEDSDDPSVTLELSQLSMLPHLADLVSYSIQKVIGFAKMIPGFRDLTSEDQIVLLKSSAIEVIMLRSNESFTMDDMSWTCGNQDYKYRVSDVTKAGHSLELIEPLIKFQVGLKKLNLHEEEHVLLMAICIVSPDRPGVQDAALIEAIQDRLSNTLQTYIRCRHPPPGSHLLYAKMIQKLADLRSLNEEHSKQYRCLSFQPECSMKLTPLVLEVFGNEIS
# Bile acid receptor (Homo sapiens), sequence (Q96RI1 whole entry, looked up): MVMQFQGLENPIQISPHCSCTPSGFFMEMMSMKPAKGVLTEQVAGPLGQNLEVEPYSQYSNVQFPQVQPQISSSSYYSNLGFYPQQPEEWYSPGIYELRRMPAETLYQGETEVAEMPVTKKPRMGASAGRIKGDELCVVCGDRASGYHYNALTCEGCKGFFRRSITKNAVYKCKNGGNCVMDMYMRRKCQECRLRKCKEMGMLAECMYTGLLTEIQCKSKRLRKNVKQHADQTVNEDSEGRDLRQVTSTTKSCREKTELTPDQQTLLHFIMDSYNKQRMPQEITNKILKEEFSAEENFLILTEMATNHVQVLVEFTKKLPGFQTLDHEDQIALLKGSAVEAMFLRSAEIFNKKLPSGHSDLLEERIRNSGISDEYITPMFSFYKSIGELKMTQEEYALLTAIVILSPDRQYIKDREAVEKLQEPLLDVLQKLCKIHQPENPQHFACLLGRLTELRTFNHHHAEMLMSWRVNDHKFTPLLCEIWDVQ
SMILES,Potency [1],outcome [2],Potency [3],Potency [4],Potency [5],outcome [6],outcome [7],outcome [8],Potency [9],Potency [10]
CC1(C)CCC(Cc2ccc(Cl)cc2)C1(O)Cn1cncn1 (centres undefined),inactive,inactive,inactive,inactive,inactive,inactive,inactive,inactive,–,–
CS/C(C)=N/OC(=O)N(C)SN(C)C(=O)O/N=C(\C)SC,inactive,inactive,inactive,inactive,inactive,inactive,–,–,inactive,–
S=C=NCc1ccccc1,inactive,inactive,inactive,–,inactive,–,inactive,–,inactive,–
CC(=O)CCC(C)=O,inactive,inactive,inactive,–,inactive,–,inactive,inactive,inactive,–
Cc1ccc2ccccc2c1,inactive,inactive,inactive,inactive,–,inactive,–,–,inactive,–
CCBr,inactive,inactive,inactive,–,inactive,–,inactive,inactive,inactive,–
ClC=C(Cl)Cl,inactive,inactive,inactive,inactive,–,inactive,–,–,inactive,–
ClCc1cccc(Cl)c1,inactive,inactive,inactive,inactive,inactive,inactive,inactive,inactive,inactive,–
CCOS(C)(=O)=O,inactive,inactive,inactive,inactive,–,inactive,inactive,inactive,inactive,–
CCCCCCCCOC(=O)c1ccc(C(=O)OCCCCCCCC)c(C(=O)OCCCCCCCC)c1,inactive,inactive,inactive,inactive,inactive,inactive,–,–,–,–
NC(=O)CI,inactive,inactive,inactive,–,inactive,–,inactive,inactive,inactive,–
CC(Cl)C(C)Cl (centres undefined),inactive,inactive,inactive,inactive,inactive,inactive,–,–,inactive,–
CC(C)(Cl)[N+](=O)[O-],inactive,inactive,inactive,inactive,inactive,inactive,inactive,–,inactive,–
Oc1ccc(Cl)c(Cl)c1Cl,inactive,inactive,inactive,–,inactive,inactive,inactive,inactive,inactive,–
O=[N+]([O-])c1ccccc1CCl,inactive,inactive,inactive,inactive,inactive,inactive,inactive,–,inactive,–
CC(C)N(CCC(C(N)=O)(c1ccccc1)c1ccccn1)C(C)C (centres undefined),inactive,inactive,inactive,–,inactive,–,inactive,–,–,–
CCOc1nc(F)cc2nc(S(=O)(=O)Nc3c(Cl)cccc3Cl)nn12,inactive,inactive,inactive,inactive,–,inactive,–,–,inactive,–

SMILES,Potency [1],outcome [2],Potency [3],Potency [4],Potency [5],outcome [6],outcome [7],outcome [8],Potency [9],Potency [10]
CC1Sc2c(C(=O)O)c(=O)c3cc(F)c(N4CCNCC4)cc3n21 (centres undefined),inactive,inactive,inactive,inactive,inactive,inactive,inactive,–,inactive,–
C=CC(C)=O,inactive,inactive,inactive,inactive,inactive,inactive,–,–,inactive,–
ClCCCCBr,inactive,inactive,inactive,inactive,inactive,inactive,inactive,inactive,inactive,–
O=C(NC(=O)c1c(F)cccc1F)Nc1ccc(OC(F)(F)C(F)OC(F)(F)F)c(Cl)c1 (centres undefined),inactive,–,inactive,–,inactive,–,inactive,inactive,inactive,inactive
CC(O)(CS(=O)(=O)c1ccc(F)cc1)C(=O)Nc1ccc(C#N)c(C(F)(F)F)c1 (centres undefined),inactive,inactive,–,–,inactive,–,inactive,inactive,inactive,inactive
O=C(Nc1ccccc1)Nc1ccnc(Cl)c1,inactive,inactive,inactive,–,–,inactive,inactive,–,–,–
CC(C)O.CC(C)O.OCCN(CCO)CCO.OCCN(CCO)CCO.[Ti],inactive,–,inactive,–,–,–,–,–,–,–
CCC(COC(=O)c1cc(OC)c(OC)c(OC)c1)(c1ccccc1)N(C)C (centres undefined),inactive,inactive,inactive,–,–,–,inactive,–,inactive,–
CC(C)(CCl)C(=O)Cl,inactive,inactive,–,–,inactive,–,–,–,–,inactive
CC(=O)NC1CCSC1=O (centres undefined),inactive,inactive,inactive,–,inactive,–,inactive,–,–,–
Nc1ccc([N+](=O)[O-])cc1[N+](=O)[O-],inactive,inactive,inactive,–,–,–,inactive,–,inactive,–
Clc1cc(Cl)c(Cl)c(Cl)c1,inactive,inactive,–,–,–,–,inactive,inactive,inactive,inactive
IC(I)=C(I)I,9.77 µM (active),–,12.3 µM (active),–,12.3 µM (active),–,–,–,–,15.5 µM (active)
O=C(O)C1(c2ccc3c(c2)OC[C@H](Cc2ccc(-c4ccccc4)cc2)[C@H]3O)CCCC1,49 µM (active),–,43.6 µM (active),inactive,–,–,–,–,–,–
CCOC(=O)[C@]1(c2ccccc2)Oc2ccccc2[C@@H]1N,54.9 µM (active),inactive,–,–,–,–,inactive,–,–,–
O=Cc1ccc(Cl)cc1Cl,inactive,inactive,inactive,–,inactive,–,inactive,inactive,–,–
O=C=Nc1ccc(Cl)cc1,inactive,inactive,–,–,–,–,inactive,–,inactive,–
